Source: PubChem BioAssay (Tox21)
Records with an inconclusive call do not appear. Where a call stands in place of a potency, no number is given. Active and inactive are the calls of the source. The call rests on the fitted dose curve; in most records, active means well fitted inhibition curve with a large enough effect in the signal ratio in the repeat runs (not every such curve was filed as active); inconclusive means weak or mixed curves, or effect the other way; inactive means no such curve, though single readings can be large or run the other way; the % refers to the signal ratio.

The compounds below were run against Glucocorticoid receptor (Homo sapiens) (UniProt P04150) (assay: qHTS assay to identify small molecule antagonists of the glucocorticoid receptor (GR) signaling pathway (AID 720692)). Conditions: GR-bla HeLa, beta-lactamase FRET ratio, dexamethasone-stimulated, 18 h; series mostly up to 58.5 µM.
Chain of Glucocorticoid receptor (Homo sapiens) (P04150 whole entry, looked up): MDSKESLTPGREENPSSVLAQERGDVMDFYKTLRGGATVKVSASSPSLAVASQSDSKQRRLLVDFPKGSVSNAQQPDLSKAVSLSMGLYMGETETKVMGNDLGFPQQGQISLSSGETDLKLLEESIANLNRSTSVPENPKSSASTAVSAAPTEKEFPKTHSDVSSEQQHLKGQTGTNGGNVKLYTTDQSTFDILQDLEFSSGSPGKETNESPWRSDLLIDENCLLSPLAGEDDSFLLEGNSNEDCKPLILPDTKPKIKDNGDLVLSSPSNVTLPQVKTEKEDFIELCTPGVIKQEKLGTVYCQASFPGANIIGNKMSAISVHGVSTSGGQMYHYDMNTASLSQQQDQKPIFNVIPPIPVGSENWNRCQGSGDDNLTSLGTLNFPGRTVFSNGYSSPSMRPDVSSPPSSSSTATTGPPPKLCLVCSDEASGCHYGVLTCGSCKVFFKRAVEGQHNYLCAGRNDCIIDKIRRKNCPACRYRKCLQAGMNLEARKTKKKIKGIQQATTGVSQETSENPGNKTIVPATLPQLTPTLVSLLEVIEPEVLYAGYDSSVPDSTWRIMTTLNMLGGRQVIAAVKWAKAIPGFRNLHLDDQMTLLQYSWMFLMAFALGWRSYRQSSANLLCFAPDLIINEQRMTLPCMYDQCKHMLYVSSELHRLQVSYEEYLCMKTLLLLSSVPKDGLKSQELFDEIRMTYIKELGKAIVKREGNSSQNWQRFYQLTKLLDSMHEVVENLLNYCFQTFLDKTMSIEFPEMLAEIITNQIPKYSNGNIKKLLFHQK
Text: U.S. Tox21 Program National Center for Advancing Translational Sciences [NCATS] NIH Chemical Genomics Center [NCGC] U.S. Environmental Protection Agency [EPA] National Institutes of Environmental Health Sciences [NIEHS] National Toxicology Program [NTP] U.S. Food and Drug Administration [FDA] Tox21 Assay Overview: The Glucocorticoid receptor (GR) is one of the members of the nuclear receptor family of ligand-dependent transcription factors. GR plays a critical role in carbohydrate, protein and lipid metabolisms and programmed cell death. CellSensor GR-bla HeLa cell line (Invitrogen) contains a beta-lactamase reporter gene under the control of the glucocorticoid response element stably integrated into HeLa cells, a cervical cancer cell line that expresses glucocorticoid receptor. The activation of the reporter gene under culture conditions can be detected by fluorescence intensity. This cell line has been used to screen the Tox21 10K compound library and to identify the compounds that inhibit the GR signaling.
Tox21 Assay Protocol Summary: The GR-bla HeLa cells were dispensed at 1500 cells/5 ul/well in 1536-well black wall/clear bottom plates using a Multidrop Combi (ThermoFisher Scientific, Waltham, MA) dispenser. After the assay plates were incubated at a 37 C/5% CO2 incubator for 4 hours, 23 nL of compounds dissolved in DMSO, positive controls or DMSO only was transferred to the assay plate by a pintool station (Kalypsys, San Diego, CA), followed by addition of 1 uL of dexamethasone (5 nM, final concentration in the well). The plates were incubated at 37 C for 18 hours. After 1 uL of LiveBLAzerTM B/G FRET substrate was added using a Flying Reagent Dispenser (Aurora Discovery, San Diego, CA), the plates were incubated at room temperature for 2 hours, and fluorescence intensity was measured by an Envision plate reader (PerkinElmer, Shelton, CT).
Potency means the concentration at half of the fitted maximal effect.

SMILES	Potency
CN1CCCN=C1COC(=O)C(O)(c1ccccc1)C1CCCCC1 (stereo not given)	inactive
COc1cc(N)c(Cl)cc1C(=O)NC1CCN(CCCOc2ccc(F)cc2)CC1OC (stereo not given)	inactive
OCCN1CCN(CCCN2c3ccccc3Sc3ccc(Cl)cc32)CC1	inactive
CCN(CC)CCNC(=O)COc1ccc(OC)cc1	inactive
O=C(O)CCc1nc(-c2ccccc2)c(-c2ccccc2)o1	inactive
O=C1c2ccccc2C(=O)C1c1nc2ccccc2c(Br)c1O	inactive
Cc1cc(C)c(N)cc1C	inactive
CCOC(=O)c1ccc(OCCN2C[C@H](O)[C@@H](O)[C@H](O)[C@H]2CO)cc1	inactive
FC(F)(F)c1ccccc1Cl	inactive
CCC1NC(=O)c2cc(S(N)(=O)=O)c(Cl)cc2N1 (stereo not given)	inactive
NC(=O)c1ccncc1	inactive
CCn1cc(C(=O)O)c(=O)c2cc(F)c(N3CCNCC3)cc21	inactive
COc1ccccc1Oc1c(NS(=O)(=O)c2ccc(C(C)(C)C)cc2)nc(-c2ncccn2)nc1OCCO	inactive
CCOC(=O)[C@H](CCc1ccccc1)N[C@@H](C)C(=O)N(CC(=O)O)C1Cc2ccccc2C1	inactive
CCC(=O)OC	inactive
NC1[C@H]2CN(c3nc4c(cc3F)c(=O)c(C(=O)O)cn4-c3ccc(F)cc3F)C[C@@H]12 (stereo not given in full)	inactive
COC(=O)C1=C(C)NC(C)=C(C(=O)O[C@@H]2CCCN(Cc3ccccc3)C2)[C@@H]1c1cccc([N+](=O)[O-])c1	10.7 µM (active)
c1csc(SSc2cccs2)c1	inactive
C=CC(=O)[O-].C=CC(=O)[O-].[Zn+2]	inactive
CCCCCCCCC(CCCCCC)C(=O)O (stereo not given)	38.9 µM (active)

SMILES	Potency
Cc1cccc(O)c1N	inactive
O=C(/C=C/c1ccc(O)c(O)c1)O[C@@H]1C[C@@](OC(=O)/C=C/c2ccc(O)c(O)c2)(C(=O)O)C[C@@H](O)[C@@H]1O	inactive
CC1CC(C)C(=O)C1=O (stereo not given)	inactive
Oc1ccc(Cl)c2cccnc12	inactive
COC(=O)CCS	inactive
O=c1cc(-c2ccccc2)oc2cc(O)cc(O)c12	19.5 µM (active)
CCC1CO1 (stereo not given)	inactive
CC(C)(C)C(=O)C(=O)O	inactive
Cc1cc(C)cc(N)c1	inactive
CC(C)(O)c1ccc(CNC(=O)c2cccnc2Oc2ccc3nonc3c2)cc1	inactive
Cc1cc2c(OCC(CNC(C)(C)C)OC(=O)c3ccccc3)cccc2[nH]1 (stereo not given)	inactive
CCOC(=O)/C=C/C(=O)OCC	inactive
CC(CN(C)C)C(C)(O)Cc1ccc(Cl)cc1 (stereo not given)	inactive
C1COC1	inactive
C=C1c2cccc(O)c2C(O)=C2C(=O)[C@]3(O)C(O)=C(C(N)=O)C(=O)[C@@H](N(C)C)[C@@H]3[C@@H](O)[C@H]12	inactive
CC(CO)CO	inactive
CO/N=C(/C(=O)N[C@@H]1C(=O)N2C(C(=O)O)=C(COC(N)=O)CS[C@H]12)c1ccco1	inactive
CCCCN1CCCC1C(=O)Nc1c(C)cc(C)cc1C (stereo not given)	inactive
c1ccc(C[n+]2cccc3ccccc32)cc1	inactive
CCOc1cccc(-n2cc(C(=O)N3CCN(c4cc(C(=O)O)c5ccccc5c4)CC3)nc2-c2ccc(C)cc2)c1	14.8 µM (active)
